# Test results taken from PubChem BioAssay (NCATS).
# Inconclusive results are not listed. Entries that show only a call come without a potency. The source made the active and inactive calls. The call rests on the fitted dose curve; in most records, active means well fitted inhibition curve with a large enough effect; inconclusive means small, poorly fitted or top-dose-only effect; inactive means flat fitted curve, though single readings scatter.
# Test system: CP325
# Experiment: qHTS profiling for inhibitors of Plasmodium falciparum proliferation (AID 504749); further: nearly all actives have a fitted effect of over 60% in size
# Conditions: P. falciparum in erythrocytes, SYBR Green DNA, 72 h; series mostly up to 12.8 µM
# How it was run: (§1)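 Fluorescence of SYBR Green-bound parasite DNA, read at 485/535 nm, served as the growth measure. Infected erythrocytes were cultured with compound 72 h; artemisinin (0.29 uM) and DMSO wells defined the normalization range.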
# Potency means the concentration at half of the fitted maximal effect.
row,SMILES,Potency
1,C[N+](C)(C)CC(O)CC(=O)O (centres undefined),inactive
2,CN1CCCC[C@@H]1CCN1c2ccccc2Sc2ccc(S(C)=O)cc21 (some centres undefined),inactive
3,O=C(Cc1cccs1)NC1C(=O)N2C(C(=O)[O-])=C(C[n+]3ccccc3)CSC12 (centres undefined),inactive
4,C[C@@H]1CCC[C@H](C)N1NC(=O)c1ccc(Cl)c(S(N)(=O)=O)c1,inactive
5,CC(C)N1CCN(c2ccc(OC[C@@H]3CO[C@@](Cn4cncn4)(c4ccc(Cl)cc4Cl)O3)cc2)CC1,inactive

# Test system: CP329
# Experiment: as above
# Conditions: P. falciparum in erythrocytes, SYBR Green DNA, 72 h; series mostly up to 12.8 µM
# How it was run: as §1
row,SMILES,Potency
1,C[N+](C)(C)CC(O)CC(=O)O (centres undefined),inactive
2,CN1CCCC[C@@H]1CCN1c2ccccc2Sc2ccc(S(C)=O)cc21 (some centres undefined),inactive
3,O=C(Cc1cccs1)NC1C(=O)N2C(C(=O)[O-])=C(C[n+]3ccccc3)CSC12 (centres undefined),inactive
4,CN(C)CC/C=C1\c2ccccc2CSc2ccccc21,inactive
5,C[C@@H]1CCC[C@H](C)N1NC(=O)c1ccc(Cl)c(S(N)(=O)=O)c1,inactive
6,CC(C)N1CCN(c2ccc(OC[C@@H]3CO[C@@](Cn4cncn4)(c4ccc(Cl)cc4Cl)O3)cc2)CC1,inactive

# Test system: CP335
# Experiment: as above
# Conditions: P. falciparum in erythrocytes, SYBR Green DNA, 72 h; series mostly up to 12.8 µM
# How it was run: as §1
row,SMILES,Potency
1,C[N+](C)(C)CC(O)CC(=O)O (centres undefined),inactive
2,CN1CCCC[C@@H]1CCN1c2ccccc2Sc2ccc(S(C)=O)cc21 (some centres undefined),inactive
3,O=C(Cc1cccs1)NC1C(=O)N2C(C(=O)[O-])=C(C[n+]3ccccc3)CSC12 (centres undefined),inactive
4,C[C@@H]1CCC[C@H](C)N1NC(=O)c1ccc(Cl)c(S(N)(=O)=O)c1,inactive
5,CC(C)N1CCN(c2ccc(OC[C@@H]3CO[C@@](Cn4cncn4)(c4ccc(Cl)cc4Cl)O3)cc2)CC1,inactive

# Test system: DFO2036
# Experiment: as above
# Conditions: P. falciparum in erythrocytes, SYBR Green DNA, 72 h; series mostly up to 12.8 µM
# How it was run: as §1
row,SMILES,Potency
1,C[N+](C)(C)CC(O)CC(=O)O (centres undefined),inactive
2,CN1CCCC[C@@H]1CCN1c2ccccc2Sc2ccc(S(C)=O)cc21 (some centres undefined),inactive
3,O=C(Cc1cccs1)NC1C(=O)N2C(C(=O)[O-])=C(C[n+]3ccccc3)CSC12 (centres undefined),inactive
4,CN(C)CC/C=C1\c2ccccc2CSc2ccccc21,inactive
5,C[C@@H]1CCC[C@H](C)N1NC(=O)c1ccc(Cl)c(S(N)(=O)=O)c1,inactive
6,CC(C)N1CCN(c2ccc(OC[C@@H]3CO[C@@](Cn4cncn4)(c4ccc(Cl)cc4Cl)O3)cc2)CC1,inactive

# Test system: DIV14
# Experiment: as above
# Conditions: P. falciparum in erythrocytes, SYBR Green DNA, 72 h; series mostly up to 12.8 µM
# How it was run: as §1
row,SMILES,Potency
1,C[N+](C)(C)CC(O)CC(=O)O (centres undefined),inactive
2,CN1CCCC[C@@H]1CCN1c2ccccc2Sc2ccc(S(C)=O)cc21 (some centres undefined),inactive
3,O=C(Cc1cccs1)NC1C(=O)N2C(C(=O)[O-])=C(C[n+]3ccccc3)CSC12 (centres undefined),inactive
4,C[C@@H]1CCC[C@H](C)N1NC(=O)c1ccc(Cl)c(S(N)(=O)=O)c1,inactive
5,CC(C)N1CCN(c2ccc(OC[C@@H]3CO[C@@](Cn4cncn4)(c4ccc(Cl)cc4Cl)O3)cc2)CC1,inactive

# Test system: DIV17
# Experiment: as above
# Conditions: P. falciparum in erythrocytes, SYBR Green DNA, 72 h; series mostly up to 12.8 µM
# How it was run: as §1
row,SMILES,Potency
1,CN1CCCC[C@@H]1CCN1c2ccccc2Sc2ccc(S(C)=O)cc21 (some centres undefined),inactive
2,O=C(Cc1cccs1)NC1C(=O)N2C(C(=O)[O-])=C(C[n+]3ccccc3)CSC12 (centres undefined),inactive
3,C[C@@H]1CCC[C@H](C)N1NC(=O)c1ccc(Cl)c(S(N)(=O)=O)c1,inactive
4,CC(C)N1CCN(c2ccc(OC[C@@H]3CO[C@@](Cn4cncn4)(c4ccc(Cl)cc4Cl)O3)cc2)CC1,inactive

# Test system: DIV30
# Experiment: as above
# Conditions: P. falciparum in erythrocytes, SYBR Green DNA, 72 h; series mostly up to 12.8 µM
# How it was run: as §1
row,SMILES,Potency
1,C[N+](C)(C)CC(O)CC(=O)O (centres undefined),inactive
2,CN1CCCC[C@@H]1CCN1c2ccccc2Sc2ccc(S(C)=O)cc21 (some centres undefined),inactive
3,O=C(Cc1cccs1)NC1C(=O)N2C(C(=O)[O-])=C(C[n+]3ccccc3)CSC12 (centres undefined),inactive
4,C[C@@H]1CCC[C@H](C)N1NC(=O)c1ccc(Cl)c(S(N)(=O)=O)c1,inactive
5,CC(C)N1CCN(c2ccc(OC[C@@H]3CO[C@@](Cn4cncn4)(c4ccc(Cl)cc4Cl)O3)cc2)CC1,inactive

# Test system: Dd2
# Experiment: as above
# Conditions: P. falciparum in erythrocytes, SYBR Green DNA, 72 h; series mostly up to 12.8 µM
# How it was run: as §1
row,SMILES,Potency
1,C[N+](C)(C)CC(O)CC(=O)O (centres undefined),inactive
2,CN1CCCC[C@@H]1CCN1c2ccccc2Sc2ccc(S(C)=O)cc21 (some centres undefined),inactive
3,O=C(Cc1cccs1)NC1C(=O)N2C(C(=O)[O-])=C(C[n+]3ccccc3)CSC12 (centres undefined),inactive
4,CN(C)CC/C=C1\c2ccccc2CSc2ccccc21,1.78 µM (active)
5,C[C@@H]1CCC[C@H](C)N1NC(=O)c1ccc(Cl)c(S(N)(=O)=O)c1,inactive
6,CC(C)N1CCN(c2ccc(OC[C@@H]3CO[C@@](Cn4cncn4)(c4ccc(Cl)cc4Cl)O3)cc2)CC1,inactive

# Test system: ECU
# Experiment: as above
# Conditions: P. falciparum in erythrocytes, SYBR Green DNA, 72 h; series mostly up to 12.8 µM
# How it was run: as §1
row,SMILES,Potency
1,C[N+](C)(C)CC(O)CC(=O)O (centres undefined),inactive
2,CN1CCCC[C@@H]1CCN1c2ccccc2Sc2ccc(S(C)=O)cc21 (some centres undefined),inactive
3,O=C(Cc1cccs1)NC1C(=O)N2C(C(=O)[O-])=C(C[n+]3ccccc3)CSC12 (centres undefined),inactive
4,CN(C)CC/C=C1\c2ccccc2CSc2ccccc21,inactive
5,C[C@@H]1CCC[C@H](C)N1NC(=O)c1ccc(Cl)c(S(N)(=O)=O)c1,inactive
6,CC(C)N1CCN(c2ccc(OC[C@@H]3CO[C@@](Cn4cncn4)(c4ccc(Cl)cc4Cl)O3)cc2)CC1,inactive

# Test system: FAB9
# Experiment: as above
# Conditions: P. falciparum in erythrocytes, SYBR Green DNA, 72 h; series mostly up to 12.8 µM
# How it was run: as §1
row,SMILES,Potency
1,C[N+](C)(C)CC(O)CC(=O)O (centres undefined),inactive
2,CN1CCCC[C@@H]1CCN1c2ccccc2Sc2ccc(S(C)=O)cc21 (some centres undefined),inactive
3,O=C(Cc1cccs1)NC1C(=O)N2C(C(=O)[O-])=C(C[n+]3ccccc3)CSC12 (centres undefined),inactive
4,CN(C)CC/C=C1\c2ccccc2CSc2ccccc21,inactive
5,C[C@@H]1CCC[C@H](C)N1NC(=O)c1ccc(Cl)c(S(N)(=O)=O)c1,inactive
6,CC(C)N1CCN(c2ccc(OC[C@@H]3CO[C@@](Cn4cncn4)(c4ccc(Cl)cc4Cl)O3)cc2)CC1,inactive
